The values below come from PubChem BioAssay (NCATS).

Experiment [1] addresses Estrogen receptor (Homo sapiens) (UniProt P03372). Nature of the experiment: qHTS assay for small molecule antagonists of estrogen receptor alpha signaling (AID 588513; active = well fitted curve in the direction sought with a large enough effect in the signal ratio, with a control signal flat, not every such curve was filed as active; the % refers to the signal ratio; note: potency is the fitted concentration of half-maximal effect). Summed up: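 Fluorescence from CCF4 substrate after 2 h at room temperature gave reporter activity; cells had been exposed to compound and 0.5nM 17-beta-estradiol for 18 h at 37 C. Hill-equation fitting yielded IC50 and maximal response.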
(In qHTS, concentration-response curves come from the screen itself.)

Experiment [2] shares this target. Put plainly: qHTS assay for small molecule agonists of estrogen receptor alpha signaling (AID 588514).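 Note: 0% = vehicle only and 100% = reference agonist; nearly all actives have a fitted effect of over 70% in size.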 In short, it runs like this: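 ER-alpha-UAS-bla GripTite HEK 293 cells in medium with 2% charcoal/dextran-treated FBS were treated with compound titrations at 37 C for 18 hrs; beta-lactamase reporter read by CCF4 fluorescence after 2 hrs at RT.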
In experiment [3] the target is Peroxisome proliferator-activated receptor delta (Homo sapiens) (UniProt Q03181). Nature of the experiment: qHTS assay for small molecule agonists of peroxisome proliferator-activated receptor delta signaling (AID 588534).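 Note: 0% = DMSO basal wells and 100% = positive control agonist at 10 µM.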 In short, it runs like this: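 Cell-based beta-lactamase reporter assay run in agonist mode: cells seeded and incubated 5 hrs at 37 C, compounds added and incubated 18 hrs at 37 C. CCF4 dye fluorescence read after 2 hrs at RT; EC50 and efficacy from Hill fits.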

Experiment [4] addresses Peroxisome proliferator-activated receptor gamma (Homo sapiens) (UniProt P37231). Put plainly: qHTS assay for small molecule agonists of peroxisome proliferator-activated receptor gamma signaling (AID 588536; active = well fitted curve in the direction sought with a large enough effect in the signal ratio, with a control signal flat, not every such curve was filed as active; the % refers to the signal ratio;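 note: 0% = DMSO basal wells and 100% = rosiglitazone at 2 µM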). Summed up:
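Ratiometric blue/green fluorescence (405 nm excitation; 460 and 530 nm emission) from CCF4-loaded HEK293 reporter cells serves as signal. Exposure to test compounds lasts 16 h at 37 C in medium containing 1% charcoal/dextran-treated serum.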

The target is the same in experiment [5]. Put plainly: qHTS assay for small molecule antagonists of peroxisome proliferator-activated receptor gamma signaling (AID 588537; active = well fitted inhibition curve with a large enough effect in the signal ratio, with a control signal flat, not every such curve was filed as active; the % refers to the signal ratio;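 note: reporter cells co-stimulated with 50 nM rosiglitazone agonist during compound treatment; % of control where 0% means no effect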). Summed up:
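Step one: plate 3000 HEK293 UAS-bla cells per well in medium with 1% stripped serum and hold 6-6.5 h at 37 C. Step two: add compound and 50 nM agonist for 16 h. Step three: CCF4 loading, fluorescence read.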

Experiment [6] addresses Retinoic acid receptor RXR-alpha (Homo sapiens) (UniProt P19793). Put plainly: qHTS assay for small molecule agonists of retinoid X receptor alpha signaling (AID 588544).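 Note: 0% = DMSO basal wells and 100% = reference agonist.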
Experiment [7] concerns the target Thyroid hormone receptor beta (Homo sapiens) (UniProt P10828). Nature of the experiment: qHTS assay for small molecule agonists of thyroid hormone receptor beta signaling (AID 588545).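 Note: 0% = DMSO only and 100% = 10 nM T3.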 Summed up:
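Stimulation of a TR-driven beta-lactamase reporter was quantified in GripTite HEK 293 cells. Compound series ran for 18 hrs; curves were normalized to T3 and DMSO controls and fitted to yield EC50.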

The nature of experiment [8]: qHTS assay for small molecule antagonists of retinoid X receptor alpha signaling (AID 588546; active = well fitted inhibition curve with a large enough effect in the signal ratio, with a control signal flat, not every such curve was filed as active; the % refers to the signal ratio;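 note: cells stimulated with 9-cis-retinoic acid as agonist; % is set by controls: 0 for no effect and ±100 for the full control effect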). As to conditions: HEK293T RXRa-UAS-bla, beta-lactamase ratio, antagonist mode; measured here: W530 green channel, cytotoxicity proxy. In short, it runs like this:
(§1)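 Beta-lactamase reporter inhibition, read as CCF4 fluorescence ratio (ex 405, em 460/530 nm) after 2 h at RT. HEK293T UAS-bla cells, 2500/well, were stimulated with 9-cis-RA at 500 or 100 nM final alongside test compound for 18 h at 37 C.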

Experiment [9] has as its target Retinoic acid receptor RXR-alpha (Homo sapiens) (UniProt P19793). Described as above. As to conditions: HEK293T RXRa-UAS-bla, beta-lactamase ratio, antagonist mode. In short, it runs like this: as §1
Experiment [10] deals with Thyroid hormone receptor beta (Homo sapiens) (UniProt P10828). Nature of the experiment: qHTS assay for small molecule antagonists of thyroid hormone receptor beta signaling (AID 588547; active = well fitted inhibition curve with a large enough effect in the signal ratio, with a control signal flat, not every such curve was filed as active; the % refers to the signal ratio;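 note: cells stimulated with 0.4 nM T3 agonist during compound exposure; series mostly up to about 77 µM; % is set by controls: 0 for no effect and ±100 for the full control effect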). As to conditions: TR-UAS-bla HEK293, beta-lactamase ratio, antagonist mode, 18 h. In short, it runs like this:
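TR-UAS-bla GripTite HEK293 cells in 2% charcoal/dextran FBS medium; compounds 0.59 nM to 92 uM with T3 at 0.4nM final, 18 h at 37 C. Beta-lactamase read by CCF4 fluorescence (460/530 nm); Hill fits gave IC50 and efficacy.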

Experiment [11] can be described thus: qHTS assay for small molecule activators of the p53 signaling pathway (AID 651743; active = well fitted activation curve with a large enough effect in the signal ratio, not every such curve was filed as active; the % refers to the signal ratio; note: potency is the fitted concentration of half-maximal effect; for activation: series mostly up to about 92 µM; % of control where 0% means no effect). As to conditions: HCT-116 p53RE-bla, beta-lactamase FRET ratio, 16 h; activation: stronger effect = higher value. Summed up:
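HCT-116 p53RE-bla, 4,000 cells/well; 5 h settle; cpd/DMSO 16 h, 37 C; LiveBLAzer B/G 2 h RT; fluorescence intensity.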

Experiment [12] can be described thus: qHTS assay for environmental chemicals that activate the Aryl hydrocarbon Receptor (AhR) signaling pathway (AID 651777; active = well fitted curve in the direction sought with a large enough effect; an effect the other way counts as inactive or inconclusive; note: % of control where 0% means no effect; nearly all actives have a fitted effect of over 15% in size). As to conditions: 1A2-DRE human hepatoma cells, luciferase, 24 h; activation: stronger effect = higher value. In short, it runs like this:
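Luminescence (One-Glo, 30 min, room temperature) reports AhR-driven luciferase in stably transfected human hepatoma cells bearing DRE and CYP1A2 promoter. Cells (1,200/well) were treated with compound for 24 hr at 37 C in qHTS format.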

The target of experiment [13] is Peroxisome proliferator-activated receptor alpha (Homo sapiens) (UniProt Q07869). Nature of the experiment: qHTS assay for small molecule agonists of the peroxisome proliferator-activated receptor alpha (PPARalpha) signaling pathway (AID 651778; active = well fitted curve in the direction sought with a large enough effect; an effect the other way counts as inactive or inconclusive; note: % of control where 0% means no effect). As to conditions: PathHunter PPARalpha complementation, chemiluminescence, 6 h; max response: stronger effect = higher value. Summed up: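 Enzyme-fragment complementation assay in which ligand-bound PPARalpha translocates and forms an active enzyme that generates chemiluminescence. Cells were plated overnight, exposed to compound for 6 hr at 37 C, and then given detection reagent for 60 min at room temperature.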

Experiment [14] in a line: qHTS assay for small molecule agonists of the antioxidant response element (ARE) signaling pathway measured by Nrf2-dependant transcriptional activity (AID 720636; active = well fitted curve in the direction sought with a large enough effect in the repeat runs; an effect the other way counts as inactive or inconclusive; note: % of control where 0% means no effect). Summed up:
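Nrf2-dependent transcription read as ONE-Glo luciferase signal from ARE-luc HepG2 reporter cells after 16 hr compound treatment at 37 C, 5% CO2, in assay medium with 1% dialyzed FBS.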

Experiment [15] in a line: qHTS assay for small molecule agonists of the antioxidant response element (ARE) signaling pathway measured by Nrf2-dependant transcriptional activity - cell viability counter screen (AID 720653; active = well fitted curve in the direction sought with a large enough effect in the repeat runs; an effect the other way counts as inactive or inconclusive; note: % is set by controls: 0 for no effect and ±100 for the full control effect). As to conditions: ARE-bla HepG2 viability, CellTiter-Glo ATP luminescence, 16 h; max response: stronger effect = lower value. In short, it runs like this: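 ARE-bla HepG2 cells treated with compounds for 16 h at 37C; this counter screen measures viability as intracellular ATP by CellTiter-Glo luminescence after 30 min at room temperature.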

The nature of experiment [16]: qHTS assay for cell viability of HEK293 cells (AID 743288; active = well fitted curve in the direction sought with a large enough effect; an effect the other way counts as inactive or inconclusive; note: % is set by controls: 0 for no effect and ±100 for the full control effect; nearly all actives have a fitted effect of over 50% in size). As to conditions: ATP luminescence (CellTiter-Glo), 18 h; max response: stronger effect = lower value. In short, it runs like this: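 HEK293 parental, 2,000 cells/well; ≥5 h pre-incubation 37 C; pintool compound addition; 18 h, 37 C; CellTiter-Glo 30 min RT; luminescence read.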
The target of experiment [17] is Vitamin D3 receptor (Homo sapiens) (UniProt P11473). Nature of the experiment: qHTS assay for small molecule antagonists of vitamin D receptor signaling (AID 588541).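 Note: receptor activated by calcitriol during compound treatment; series mostly up to about 77 µM; % is set by controls: 0 for no effect and ±100 for the full control effect.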 In short, it runs like this:
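VDR-UAS-bla HEK293T cells in 2% charcoal-stripped FBS were stimulated with 1-alpha,25-dihydroxyvitamin D3 (3 nM final) plus compound for 16 h at 37 C. The beta-lactamase CCF4 readout was normalized to 50 nM agonist and DMSO, and Hill fits gave IC50.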

For experiment [18] the target is unchanged. Nature of the experiment: qHTS assay for small molecule agonists of vitamin D receptor signaling (AID 588543).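 Note: 0% = DMSO basal and 100% = reference agonist control.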 Summed up:
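Reporter cells (HEK293T, VDR-UAS-bla) were seeded in medium with 2% charcoal-stripped serum and incubated 5 h, then compounds in concentration series were added for 16 h at 37 °C. Stimulation was scaled between DMSO basal and 50 nM 1α,25-dihydroxyvitamin D3.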

Experiment [19] is described as follows: qHTS assay for cell viability of the p53RE-bla HCT-116 cell line (AID 743292; active = well fitted curve in the direction sought with a large enough effect; an effect the other way counts as inactive or inconclusive; note: % is set by controls: 0 for no effect and ±100 for the full control effect; nearly all actives have a fitted effect of over 55% in size). Summed up:
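ATP-based luminescent viability (CellTiter-Glo, 30 min RT) after 16 h compound treatment at 37 C of p53RE-bla HCT-116 cells, seeded at 4,000 cells/well and rested 5 h before dosing.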

The target of experiment [20] is Nuclear receptor subfamily 1 group I member 2 (Rattus norvegicus) (UniProt Q9R1A7). Put plainly: qHTS assay for small molecule activators of the rat pregnane X receptor (rPXR) signaling pathway (AID 651751; call rule not given here; note: 0% is about no effect). As to conditions: rPXR reporter cells, luciferase (One-Glo), 24 h.

Structures are written as SMILES. Records with an inconclusive call do not appear. Calls of active or inactive are those of the source. Unless noted, calls come from the whole dose curve.

Vitamin D3 receptor (Homo sapiens), sequence (P11473 whole entry, looked up): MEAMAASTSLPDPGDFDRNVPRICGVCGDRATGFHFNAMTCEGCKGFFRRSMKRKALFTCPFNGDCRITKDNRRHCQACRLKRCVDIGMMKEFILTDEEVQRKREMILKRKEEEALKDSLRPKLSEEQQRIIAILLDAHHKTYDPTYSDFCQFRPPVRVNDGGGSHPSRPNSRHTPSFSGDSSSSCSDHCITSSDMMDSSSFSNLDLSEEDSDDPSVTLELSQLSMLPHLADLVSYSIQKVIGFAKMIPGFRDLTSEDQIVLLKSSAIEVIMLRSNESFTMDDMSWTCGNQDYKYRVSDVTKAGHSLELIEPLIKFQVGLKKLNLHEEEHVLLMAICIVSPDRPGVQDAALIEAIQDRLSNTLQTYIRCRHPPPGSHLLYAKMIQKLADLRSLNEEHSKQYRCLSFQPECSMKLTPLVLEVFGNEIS
Retinoic acid receptor RXR-alpha (Homo sapiens), sequence (P19793 whole entry, looked up): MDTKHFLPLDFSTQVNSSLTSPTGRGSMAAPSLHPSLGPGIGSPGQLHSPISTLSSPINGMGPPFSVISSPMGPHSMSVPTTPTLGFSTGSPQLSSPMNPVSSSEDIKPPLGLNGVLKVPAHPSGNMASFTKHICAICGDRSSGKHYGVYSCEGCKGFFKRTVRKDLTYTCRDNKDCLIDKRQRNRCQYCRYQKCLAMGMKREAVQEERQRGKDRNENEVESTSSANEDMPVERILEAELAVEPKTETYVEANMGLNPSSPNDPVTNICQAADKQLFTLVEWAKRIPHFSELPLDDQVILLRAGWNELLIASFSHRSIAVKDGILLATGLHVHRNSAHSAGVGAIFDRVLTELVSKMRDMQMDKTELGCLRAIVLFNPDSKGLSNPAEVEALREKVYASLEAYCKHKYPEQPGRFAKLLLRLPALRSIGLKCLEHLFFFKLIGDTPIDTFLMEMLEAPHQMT
Thyroid hormone receptor beta (Homo sapiens), sequence (P10828 whole entry, looked up): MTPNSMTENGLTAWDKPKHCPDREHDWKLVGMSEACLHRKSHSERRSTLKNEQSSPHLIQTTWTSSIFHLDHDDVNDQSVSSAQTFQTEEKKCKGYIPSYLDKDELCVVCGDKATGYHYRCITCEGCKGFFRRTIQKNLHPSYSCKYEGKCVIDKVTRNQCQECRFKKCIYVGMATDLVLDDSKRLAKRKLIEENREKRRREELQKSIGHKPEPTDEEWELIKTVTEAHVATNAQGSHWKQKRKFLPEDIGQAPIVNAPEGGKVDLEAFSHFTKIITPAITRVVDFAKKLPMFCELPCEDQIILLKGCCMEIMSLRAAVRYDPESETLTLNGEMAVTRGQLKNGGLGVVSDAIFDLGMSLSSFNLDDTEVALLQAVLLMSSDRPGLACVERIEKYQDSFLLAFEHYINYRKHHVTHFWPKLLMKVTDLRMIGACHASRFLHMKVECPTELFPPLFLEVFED
Peroxisome proliferator-activated receptor alpha (Homo sapiens), sequence (Q07869 whole entry, looked up, the tested form may be a part): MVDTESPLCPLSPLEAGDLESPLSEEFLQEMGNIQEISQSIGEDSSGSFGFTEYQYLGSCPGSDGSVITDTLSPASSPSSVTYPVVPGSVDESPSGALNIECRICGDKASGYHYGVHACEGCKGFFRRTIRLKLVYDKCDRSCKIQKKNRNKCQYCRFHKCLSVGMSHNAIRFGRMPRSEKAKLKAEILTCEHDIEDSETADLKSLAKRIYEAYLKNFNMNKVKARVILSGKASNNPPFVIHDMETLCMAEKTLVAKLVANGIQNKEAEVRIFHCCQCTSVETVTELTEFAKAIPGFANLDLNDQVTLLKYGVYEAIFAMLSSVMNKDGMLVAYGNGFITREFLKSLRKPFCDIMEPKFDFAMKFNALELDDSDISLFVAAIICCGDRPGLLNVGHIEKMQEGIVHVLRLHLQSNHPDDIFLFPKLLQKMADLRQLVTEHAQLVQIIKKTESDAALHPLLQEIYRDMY
Peroxisome proliferator-activated receptor gamma (Homo sapiens), sequence (P37231 whole entry, looked up): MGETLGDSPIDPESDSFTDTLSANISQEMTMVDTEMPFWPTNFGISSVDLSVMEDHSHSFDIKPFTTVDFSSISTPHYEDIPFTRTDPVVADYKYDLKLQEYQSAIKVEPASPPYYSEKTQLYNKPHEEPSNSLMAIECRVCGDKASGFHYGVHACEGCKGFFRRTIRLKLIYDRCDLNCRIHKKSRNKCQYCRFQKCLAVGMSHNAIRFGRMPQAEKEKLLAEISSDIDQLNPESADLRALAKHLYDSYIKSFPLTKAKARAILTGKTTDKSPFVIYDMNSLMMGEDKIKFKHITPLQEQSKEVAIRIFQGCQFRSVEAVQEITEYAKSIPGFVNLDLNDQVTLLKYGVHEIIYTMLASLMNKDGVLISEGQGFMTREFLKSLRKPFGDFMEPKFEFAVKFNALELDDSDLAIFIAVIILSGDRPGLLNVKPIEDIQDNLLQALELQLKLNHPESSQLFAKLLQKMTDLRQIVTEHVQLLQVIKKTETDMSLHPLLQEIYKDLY
Estrogen receptor (Homo sapiens), sequence (P03372 whole entry, looked up): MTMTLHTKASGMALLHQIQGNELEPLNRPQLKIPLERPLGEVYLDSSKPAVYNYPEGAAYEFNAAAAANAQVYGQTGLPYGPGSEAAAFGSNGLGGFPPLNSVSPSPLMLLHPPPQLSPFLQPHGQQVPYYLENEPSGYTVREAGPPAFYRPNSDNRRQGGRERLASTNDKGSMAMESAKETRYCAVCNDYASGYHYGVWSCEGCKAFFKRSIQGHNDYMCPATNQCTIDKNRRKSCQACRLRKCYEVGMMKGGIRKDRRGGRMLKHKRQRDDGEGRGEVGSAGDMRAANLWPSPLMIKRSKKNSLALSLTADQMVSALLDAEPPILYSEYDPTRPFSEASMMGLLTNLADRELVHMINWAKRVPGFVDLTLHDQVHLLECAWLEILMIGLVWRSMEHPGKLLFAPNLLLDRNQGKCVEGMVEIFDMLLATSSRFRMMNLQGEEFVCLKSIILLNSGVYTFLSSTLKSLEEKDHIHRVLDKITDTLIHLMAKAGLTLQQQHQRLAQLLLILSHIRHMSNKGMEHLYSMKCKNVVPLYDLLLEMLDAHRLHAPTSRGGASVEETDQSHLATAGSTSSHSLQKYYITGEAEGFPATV
Nuclear receptor subfamily 1 group I member 2 (Rattus norvegicus), sequence (Q9R1A7 whole entry, looked up): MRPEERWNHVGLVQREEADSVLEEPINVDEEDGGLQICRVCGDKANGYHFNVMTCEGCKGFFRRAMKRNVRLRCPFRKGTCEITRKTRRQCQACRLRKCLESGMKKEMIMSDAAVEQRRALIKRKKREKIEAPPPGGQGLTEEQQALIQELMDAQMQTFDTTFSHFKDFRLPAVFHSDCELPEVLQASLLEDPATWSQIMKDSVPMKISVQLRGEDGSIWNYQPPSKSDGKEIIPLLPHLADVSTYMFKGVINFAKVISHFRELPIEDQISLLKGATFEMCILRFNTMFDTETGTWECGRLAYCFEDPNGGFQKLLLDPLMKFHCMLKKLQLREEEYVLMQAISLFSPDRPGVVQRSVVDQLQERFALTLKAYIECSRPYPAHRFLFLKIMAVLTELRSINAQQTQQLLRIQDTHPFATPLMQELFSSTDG
Peroxisome proliferator-activated receptor delta (Homo sapiens), sequence (Q03181 whole entry, looked up): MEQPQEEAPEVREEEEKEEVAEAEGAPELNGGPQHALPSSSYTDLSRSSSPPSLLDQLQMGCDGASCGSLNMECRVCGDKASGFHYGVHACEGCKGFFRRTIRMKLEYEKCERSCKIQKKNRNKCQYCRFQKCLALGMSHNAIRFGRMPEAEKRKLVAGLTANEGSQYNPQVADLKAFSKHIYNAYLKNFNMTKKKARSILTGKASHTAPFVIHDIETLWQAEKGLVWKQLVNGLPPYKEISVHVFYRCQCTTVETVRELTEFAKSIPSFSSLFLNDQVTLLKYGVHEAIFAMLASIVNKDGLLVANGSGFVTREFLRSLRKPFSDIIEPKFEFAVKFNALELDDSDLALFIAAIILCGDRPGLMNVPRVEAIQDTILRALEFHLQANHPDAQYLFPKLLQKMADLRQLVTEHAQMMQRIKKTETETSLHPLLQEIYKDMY

Take `CCN(CC)C(=O)C(C)Oc1cccc2ccccc12` (centres undefined): the Potency result in [1], in [2], in experiment [4], in experiment [5], in [6] and in [7] was “inactive” in each case. Besides, in experiment [14], the Potency result was “inactive”. Besides, the outcome in experiment [3] was inactive. The max response is -20.3% in experiment [8]; -6.13% (inactive) in experiment [9]; 0.442% (inactive) in experiment [13]; -4.78% (inactive) in experiment [15]; -1.61% (inactive) in experiment [16]. The activity change % (negative = inhibition) in experiment [10] was -8.01% (inactive). Moreover, the figures for the activation in experiment [11] and in [12] were -0.234% (inactive) and 1.45% (inactive), respectively.
`CCOP(=O)(NC(C)C)Oc1ccc(S(C)=O)c(C)c1` (centres undefined): the Potency result in experiment [1], in [2], in [4], in [17], in experiment [6] and in experiment [7] was “inactive” each time. Also, the Potency entry in [14] and in [19] was “inactive” throughout. In addition, the call in [3] and in [18] was inactive. In addition, the figures for the max response in experiment [8], in [15] and in experiment [20] were -12.4%, 20.7% (inactive) and -1.03% (inactive), respectively. Further, in experiment [10], the activity change % (negative = inhibition) is 7.26% (inactive). The activation was -0.147% (inactive) in experiment [11] and 3.87% (inactive) in experiment [12].
Regarding `COP(=O)(OC)Oc1ccc([N+](=O)[O-])cc1`, the Potency result in experiment [1], in experiment [2], in [14] and in [19] was “inactive” each time. Further, the compound was called inactive in experiment [18]. The activation in experiment [12] was 0.442% (inactive). Further, the max response was -5.35% (inactive) in experiment [13], -1.73% (inactive) in [15], -12.8% (inactive) in [16] and -1.53% (inactive) in experiment [20].
For `Oc1ccc(C2(c3ccc(O)cc3)c3ccccc3-c3ccccc32)cc1`, the results for the Potency in experiment [1] and in [11] were 15.8 µM [inhibitor] (active) and 39.8 µM (active), respectively. The Potency entry in experiment [2] and in experiment [14] was “inactive” in each case. For the same compound, the outcome in [3] and in experiment [18] was inactive. Further, the max response in [13] is -1.22% (inactive); in experiment [15], -12.4% (inactive); in experiment [16] it was -3.45% (inactive); in experiment [20], -3.03% (inactive).
Turning to `Nc1ccc([N+](=O)[O-])cc1Cl`, the Potency entry in experiment [1], in experiment [2], in experiment [4], in experiment [17], in experiment [6] and in experiment [7] was “inactive” throughout. The Potency result in experiment [14] and in experiment [19] was “inactive” throughout. The outcome in experiment [3] and in experiment [18] was inactive. The max response is -11.1% in experiment [8]; -1.45% (inactive) in [9]; -5.45% (inactive) in [13]; 3.06% (inactive) in experiment [15]; -1.89% (inactive) in experiment [16]; 2.06% (inactive) in experiment [20]. Further, the activity change % (negative = inhibition) in experiment [10] was -8.47% (inactive). Moreover, the activation in [12] was 3.47% (inactive).
As to `O=c1[nH]c2ccccc2c(=O)o1`, the Potency result in experiment [1], in experiment [2], in [4], in experiment [5], in [17] and in experiment [6] was “inactive” in each case. In addition, the Potency result in [7], in experiment [14] and in experiment [19] was “inactive” in each case. Besides, the compound was classed as inactive in experiment [18]. Moreover, the max response is -14.4% in [8]; -21.4% (inactive) in experiment [9]; -3.96% (inactive) in experiment [13]; -1.48% (inactive) in experiment [15]; -10.1% (inactive) in experiment [16]; -5.81% (inactive) in experiment [20]. Besides, the activity change % (negative = inhibition) in [10] was -10.7% (inactive). For the same compound, the figures for the activation in experiment [11] and in experiment [12] were 1.12% (inactive) and 0.82% (inactive), respectively.
